# PK Bst = alters activity of Bacillus stearothermophilus pyruvate kinase; 51,000 compounds, 1.2% hits; Potency, µM; purified pyruvate kinase, luminescence ATP production; ribose 5-phosphate activator present at AC10; in the data active means potency below about 11 µM; inconclusive means mostly about 12 µM to 25 µM;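 the screen sought inhibitors and activators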;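 further: scaled between full activation by ribose 5 phosphate and full inhibition by luteolin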
# ERK AVP block = inhibitors of vasopressin-stimulated ERK signaling pathway; Potency, µM (top dose mostly 57.5 µM), inactives show at the top dose activity, negative = inhibition, most hits filed as inhibitors; HEK293-V1b, vasopressin-stimulated pERK AlphaScreen; 72,000 compounds, 0.99% hits; AID 995; further: nearly all actives have a fitted effect of over 55% in size
#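 HEK293 cells stably expressing V1b receptor, preincubated 30 min at 37 °C with compound, then stimulated 5 min with 25 nM vasopressin. Phospho-ERK by AlphaScreen SureFire after 5 h RT; normalized to DMSO and vasopressin; AC50 by Hill fit.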
# Pol III holo inh = inhibitors of bacterial DNA polymerase III holoenzyme | reconstituted DNA polymerase III holoenzyme replication, biochemical | Potency, µM (doses to about 57.1 µM), inactives show top-dose activity change, negative = inhibition | 71,000 compounds, 0.25% hits | AID 603
#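 Reconstituted *E. coli* holoenzyme (0.35 nM Pol III, 1 nM beta, 154 nM SSB, 2 nM primase) was preincubated with compound for 15 min at RT. Synthesis on 1.4 nM ssM13Gori ran 35 min, then was stopped with PicoGreen/EDTA and read as dsDNA fluorescence.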
# Tau filament bind = tau filament binding | recombinant tau filaments, thioflavin S fluorescence, 15 h; filaments grown with octadecylsulfate alongside compound | Potency, µM (doses to about 57.1 µM), inactives show top-dose activity change, negative = inhibition | 71,000 compounds, 2% hits;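 further: actives lower thioflavin S fluorescence by blocking filaments or displacing dye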
#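 Recombinant tau protein (human, 1 uM final) plus 30 uM ODS in HEPES pH 7.4 with NaCl, DTT and thioflavine S. Compound present from the start; fluorescence at 510 nm after 15 h, 37 C.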
# ALOX15 inhib = 15-hLO (ALOX15) enzyme inhibition | 74,000 compounds, 1.4% hits | P16050 | purified 15hLO-1, xylenol orange hydroperoxide absorbance | Potency, µM (highest dose often 57.1 µM), for inactives: at the top dose activity change, negative = inhibition, most hits filed as inhibitors; further: nearly all actives have a fitted effect of over 55% in size
# Target sequence (P16050 whole entry, looked up): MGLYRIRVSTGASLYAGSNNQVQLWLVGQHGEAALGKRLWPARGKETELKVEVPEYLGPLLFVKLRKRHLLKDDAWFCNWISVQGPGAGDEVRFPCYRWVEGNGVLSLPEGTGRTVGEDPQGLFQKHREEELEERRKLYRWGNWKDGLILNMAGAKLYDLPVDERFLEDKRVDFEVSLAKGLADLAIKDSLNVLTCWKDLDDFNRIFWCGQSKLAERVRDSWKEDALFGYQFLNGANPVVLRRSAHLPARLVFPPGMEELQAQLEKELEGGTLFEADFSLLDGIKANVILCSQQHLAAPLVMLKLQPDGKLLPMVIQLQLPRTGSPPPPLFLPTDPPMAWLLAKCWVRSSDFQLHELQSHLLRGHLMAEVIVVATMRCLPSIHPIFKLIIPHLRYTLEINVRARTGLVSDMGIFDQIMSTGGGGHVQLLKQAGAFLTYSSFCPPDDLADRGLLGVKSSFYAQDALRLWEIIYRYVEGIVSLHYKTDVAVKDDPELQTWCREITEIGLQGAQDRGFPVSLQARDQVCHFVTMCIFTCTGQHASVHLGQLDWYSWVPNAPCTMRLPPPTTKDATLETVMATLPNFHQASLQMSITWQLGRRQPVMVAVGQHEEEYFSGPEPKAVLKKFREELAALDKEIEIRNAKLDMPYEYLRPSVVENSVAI
#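 Hydroperoxide formed from arachidonic acid (50 uM) by purified human 15hLO-1 (40 nM) oxidizes ferrous iron, and the ferric-xylenol orange complex is read at 573 versus 405 nm. Compounds were preincubated 15 min; reaction ran 6 min at room temperature.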
# FLuc inh = inhibitors of firefly luciferase; purified firefly luciferase, luminescence, 8 min; AID 411; P08659; 72,000 compounds, 2.2% hits; Potency, µM (highest dose often 57.1 µM), without a hit: at the top dose activity change, negative = inhibition, most hits filed as inhibitors; further: nearly all actives have a fitted effect of over 40% in size
#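 Substrate buffer containing 10 uM ATP (pH 7.2 imidazole, Mg2+, KCl, detergent, BSA) is dispensed, compound pinned in, then luciferase/luciferin detector mix added. After 8 min at ambient temperature, light output is measured.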
# An asterisk follows results filed as active; i = inactive; ? = inconclusive; nt = not tested or not shown; ! = not confirmed by another sample; [ ] = dose if it differs, or a comment. Shown are actives, neighbours in structure and some others; about 6% of the full set was active somewhere. Unless noted, the call rests on the fitted dose curve; in most records, active means well fitted curve in the direction sought with a large enough effect; inconclusive means small, poorly fitted or top-dose-only effect, or another doubt; inactive means no such curve, though single readings can be large; an effect the other way counts as inactive or inconclusive. Unless noted, on the % scale 0 is the no-effect control and ±100 the full control effect; potency means the concentration at half of the fitted maximal effect.
SMILES,PK Bst,ERK AVP block,Pol III holo inh,Tau filament bind,ALOX15 inhib,FLuc inh
c1coc(C2Nc3ccccc3-c3nc4ccccc4n32)c1 (configuration not stated),nt,-4.6%,-2.2%,-4.3%,12.6%,?
Cc1nn2cc(-c3ccccc3)nc2s1,?,-4.0%,-1.9%,4.4%,25.1µM*,10µM*
Nc1ncnc2c1nc(-c1ccccc1)n2[C@H]1O[C@@H](CO)[C@@H](O)[C@H]1O,nt,-10.8%[11.5 µM],-4.1%[11.4 µM],5.1%[11.4 µM],-7.3%[11.4 µM],0.7%[11.4 µM]
O=C(CSc1nc(-c2ccco2)cc(C(F)(F)F)n1)Nc1ccc2c(c1)OCO2,>57,8.1%,-5.5%,153.1%,-6.5%,2.2%
Cc1ccc(-c2csc3nnc(SCC(=O)Nc4cccc(C)n4)n23)cc1,>57,-25.4%,0.0%,20µM*,14.4%,-0.6%
Nc1ncnc2c1ncn2[C@@H]1CCCO1,nt,39.2%,-1.4%,-6.5%,-14.1%,2.8%
Cn1nnnc1SCc1ccc(C(=O)Nc2nccs2)cc1,0.996*,-19.5%,-11.0%,2.51µM*,?,1µM*
COc1ccc(C(=O)N2CCC3(CCCN(C)C3)CC2)cc1,nt,-3.7%,11.0%,-1.3%,5.7%,0.0%[11.4 µM]
O=S(=O)(Nc1ccc2c(c1)OCCO2)c1cccc2cccnc12,3.27*,-15.5%,-1.8%,-3.9%,-11.0%,-0.3%
Cn1c(CSCc2ccc(F)cc2)nnc1SCC(=O)Nc1nccs1,>57,?,-3.2%,9.3%,-2.6%,1.4%
COc1cc(C(=O)Nc2ccc(N(C)C)cc2)cc(OC)c1OC,nt,?,-5.3%,10µM*,-9.2%,?
Cc1ccc2oc(-c3ccco3)nc2c1,nt,-2.9%,-5.7%,3.3%,-20.1%,25.1µM*
N#Cc1ccccc1-c1cncnc1NCc1cccnc1,nt,-6.6%,-2.1%,-5.3%,-23.4%,-2.1%[2.29 µM]
Cc1ccc(C)c(NS(=O)(=O)c2c(C)ccc3nsnc23)c1,>57,-7.8%,-2.5%,12.6µM*,-9.7%,1.0%
COc1ccc2[nH]c(=O)c(CN(CC3CCCO3)C(=O)Nc3ccc(F)cc3)cc2c1 (configuration not stated),i,12.6µM*,5.9%,4.5%,-11.4%,1.5%
O=C(Nc1ccc2c(c1)OCCO2)c1c(F)cccc1F,nt,-6.6%,-5.1%,0.2%,4.1%,12.6µM*
COc1ccccc1C(=O)n1nc(-c2ccc(Cl)cc2)nc1N,>57,-11.1%,-6.4%,-9.9%,12.6µM*,1.4%
NC(N)=NCCCCN=C(N)N,nt,6.2%,-1.2%,31.6µM*!,?,0.8%
C=CC(C1=CC(=O)C(OC)=CC1=O)c1ccc(O)cc1 (configuration not stated),nt,25.2%,nt,nt,25.1µM*,nt
CCOCCCNCC(=O)Nc1ccccc1N1CCOCC1,>57,-4.4%,-3.3%,-1.2%,0.3%,1.4%
NC(=O)c1ccc(N2CCCCC2)c(N2C(=O)CCC2=O)c1,nt,-12.7%,-13.1%,-5.5%,6.4%,-1.5%
CN(C)c1ccc(-c2ccc3ncnc(NC4CC4)c3c2)cc1,nt,?,-6.7%,?,13.0%,-0.7%[2.29 µM]
O=C(Nc1ccc2oc(-c3ccccc3F)nc2c1)c1ccc2c(c1)OCCO2,nt,10µM*,0.5%,481.7%,-11.0%,-29.3%
FC(F)(F)c1ccccc1-c1cncnc1-n1ccnc1,nt,5.1%,-7.5%,2.0%,9.6%,1.5%[2.29 µM]
Nc1nc(CN2CCN(c3ccccn3)CC2)nc(Nc2ccc(Cl)cc2)n1,>11.4,31.6µM*,6.1%,-8.6%,3.5%,1.0%
SMILES,PK Bst,ERK AVP block,Pol III holo inh,Tau filament bind,ALOX15 inhib,FLuc inh
COc1cccc(Nc2ncc3nc(CCc4ccccc4)c(=O)n(Cc4cccs4)c3n2)c1,nt,-10.2%,-1.3%,-6.8%,3.4%,1.2%[11.4 µM]
COCCn1c(=O)c(-c2ccc(Cl)cc2)nc2cnc(N3CCOCC3)nc21,nt,12.5%,-6.8%,8.9%,-7.1%,0.2%[11.4 µM]
CC(C)c1ccc2oc(-c3ccc(N)cc3)nc2c1,nt,-26.9%,-6.0%[11.4 µM],?,-11.6%[11.4 µM],1.26µM*
Cc1ccc(C(=O)Nc2ccc3c(c2)nc2n3CCSC2)cc1,?,-13.9%,-5.4%,-2.1%,6.8%,7.94µM*
COc1ccc(C2=Nn3c(nnc3-c3ccccn3)SC2)cc1OC,>25.6,nt,nt,nt,nt,-0.3%[25.5 µM]
Cc1nc2cncnc2n(C2CC2)c1=O,nt,3.8%,-9.1%,-0.4%,4.2%,0.1%[11.4 µM]
COc1ccc(CC(=O)Nc2cccc(-c3nnc(-c4ccc(C)cc4)o3)c2)cc1OC,i,7.94µM*,-11.1%,i,-12.1%,3.16µM*
Nc1nc2c(s1)CCc1c-2cnn1-c1ccccc1,10.1*,25.1µM*,?,20µM*,2.51µM*,7.94µM*
CC(=O)n1nc(-c2ccco2)nc1SCc1ccccc1,nt,?,?,25.1µM*,3.98µM*,-17.5%
CN(C)c1ccc(-c2ccc3ncnc(N(C)Cc4ccco4)c3c2)cc1,nt,-28.4%,-4.5%,20µM*,-18.8%,0.4%[2.29 µM]
Cc1ccc2nc(NC(=O)c3cccs3)sc2c1,4.21*,-1.1%,1.3%,138.6%,-12.3%,2µM*
CCC1(C)Nc2ccccc2C(=O)N1O (configuration not stated),>57,25.6%,0.1%,-5.5%,2.4%,2.9%
O=C(CC1Nc2ccccc2NC1=O)NCc1cccnc1 (configuration not stated),>57,5.7%,-6.9%,-8.2%,15.8µM*,1.9%
CCc1ccccc1N1CCN(S(=O)(=O)c2ccc(F)c(C)c2)CC1,nt,21.3%,1.1%,-22.0%,-8.8%,0.0%
c1ccc(CNc2ccc3ccccc3n2)nc1,nt,-27.1%,-5.2%,-9.4%,-17.1%,25.1µM*
Cc1sccc1C1C(C#N)=C(N)SC(N)=C1C#N,>25.6,nt,nt,nt,nt,-0.2%[25.5 µM]
COc1cc(NC(=O)C2CCCCN2)ccc1OCC(C)C (configuration not stated),>57,-17.5%,-5.9%,-21.5%,-27.6%,1.4%
Cc1ccc(-c2cc(C(F)F)n3ncc(C(=O)N4CCN5CCCC5C4)c3n2)cc1 (configuration not stated),>57,-12.6%,-2.0%,25.1µM*,-6.3%,0.3%
CCCC(=O)Nc1cccc(NC(=O)c2ccc3c(c2)OCCO3)c1,nt,37.2%,1.7%,-2.1%,-1.7%,15.8µM*
CN(C)C(=O)COc1ccc2ccc(=O)oc2c1,nt,-8.3%,2.4%,0.5%,10.2%,-1.3%
Cc1cccc(-n2ncc3c(NC(C)C)ncnc32)c1,nt,nt,-9.5%,-10.3%,-4.8%,12.6µM*
O=C(CCN1CCOCC1)Nc1ccc2c(c1)CCC2,>57,-10.0%,3.1%,-8.7%,25.1µM*,1.2%
Cc1cc(C)n(-c2nc3ccccc3nc2Nc2ccc3[nH]c(=O)[nH]c3c2)n1,>57,-26.5%,6.2%,1.26µM*,-13.3%,-1.5%
